The results in this text go back to PubChem BioAssay (EPA / NIEHS).

Several values for one entry are separate records, joined by “and”; a condition that tells them apart may be missing. Equal entries are not always repeated. Where a structure was tested more than once in an assay, its records may differ in their call. Activity calls are given as the source filed them. Rule for the calls: active = hit-call score of the fitted dose curve at least 0.9, where 1 is the maximum; inactive = score below 0.9.

The assay in a line: ATG_BRE_CIS: Attagene CIS-FACTORIAL HepG2 Assay for human Bone Morphogenetic Protein (BMP) Response Element (BRE) (AID 2282933). Particulars: HepG2 BMP response element reporter, Attagene transcription factor profiling; actives raise or lower the signal. As to the method: ATG_CIS is a cell-based, multiplexed-readout assay that uses HepG2, a human liver cell line, with measurements taken at 24 hours after chemical dosing in a 24-well plate.ATG_BRE_CIS is one of 52 assay component(s) measured or calculated from the ATG_CIS assay. It is designed to make measurements of mRNA induction, a form of inducible reporter, as detected with fluorescence intensity signals by Reverse transcription polymerase chain reaction (RT-PCR) and Capillary electrophoresis technology.Data from the assay component ATG_BRE_CIS was analyzed into 1 assay endpoint. This assay endpoint, ATG_BRE_CIS, was analyzed with bidirectional fitting relative to DMSO as the negative control and baseline of activity. Using a type of inducible reporter, measures of mRNA for gain or loss-of-signal activity can be used to understand the reporter gene at the transcription factor-level as they relate to the gene SMAD1. Furthermore, this assay endpoint can be referred to as a primary readout, because this assay has produced multiple assay endpoints where this one serves a reporter gene function. To generalize the intended target to other relatable targets, this assay endpoint is annotated to the dna binding intended target family, where the subfamily is Smad protein.
Human liver HepG2 cells are transiently transfected with multiple reporter transcription units (MRTUs) in 6-well plates using FuGene 6 reagent (Roche; 3 ml FuGene/1 mg DNA). The MRTU constructs are regulated by a cis-regulating element (promoter). […] A major difference between the CIS and TRANS system is that in CIS activities of endogenous TFs are measured, whereas the TRANS assay evaluates changes in activities of exogenous, chimeric NR-Gal4 proteins. […] At the end of 24 hour incubation, total RNA was isolated using TriZol reagent (Invitrogen). The isolated RNA is then reverse-transcribed using oligo(dT) primer and Mo-MLV reverse transcriptase (Invitrogen) with DNAse I (Ambion) treatment for 30 min. The one-tenth of the produced cDNA was amplified by PCR using Taq DNA polymerase (Invitrogen) and two reporter sequence-specific primers. The PCR products were fluorescently labeled by primer extension with 6-arboxyfluorescein (6-FAM) 5'-labeled reporter sequence-specific primer (2 min at 95 C, 20 s at 68 C and 10 min at 72 C) and these products were digested with 5U of HpaI (New England Biolabs) for 2h at 37 C. The fragments were purified using Qiaquick PCR columns (Qiagen), analyzed on an ABI 3130xL genetic analyzer (Applied Biosystems) with peak positions identified by using a set of X-rhodamine (ROX)-labeled MapMarker1000 molecular weight standards (BioVentures). The raw capillary electrophoresis data was processed using Attagraph software (Attagene).
As to `CCNc1nc(NC(C)C)nc(SC)n1`, the call was inactive.
For the molecule `C[C@]12CCC(=O)C=C1CC[C@@H]1[C@@H]2CC[C@@]2(C)[C@H]1CC[C@]2(C)O`, the outcome was inactive; the concentration at half-maximal activity (AC50) (in general, the midpoint of the concentration-response curve, whichever way the signal moves) was 91.5 µM (active) and 64 µM (active).
In the case of `CCCCCCCCCc1ccc(O)cc1`, the AC50 was 55.7 µM (active) and the molecule was called inactive.
For `O=C(N[C@H]1CN2CCC1CC2)c1cc2ccoc2cn1`, the molecule was called inactive.
For `C1CC2OC2CC1C1CO1` (stereo not given), the result was inactive.
Turning to `CCC(C)c1cc([N+](=O)[O-])cc([N+](=O)[O-])c1O` (stereo not given), the AC50 was 11.8 µM (active).
For `NS(=O)(=O)C(F)(F)C(F)(F)C(F)(F)C(F)(F)C(F)(F)C(F)(F)C(F)(F)C(F)(F)F`, the AC50 was 45.4 µM (active) and 248 µM (active) and 15.5 µM (active).
As for `Cc1cc(O)ccc1Cl`, the call was inactive.
On to `CCCCCCOC(=O)c1ccccc1C(=O)OCCCCCC`, for which the call was inactive.
Same read-out and setting: with `Nn1cnnc1` the entry was “inactive”; with `Cc1ccccc1CO[C@@H]1C[C@@]2(C(C)C)CC[C@]1(C)O2`, “inactive”.
Take `C=CC(N)=O`: the call was inactive.
The same measure, in the same setting: with `CCOC(=O)C(O)(c1ccc(Cl)cc1)c1ccc(Cl)cc1` the entry was “inactive”; with `Clc1ccc(C(Cl)(Cl)Cl)cc1`, “inactive”.
For the molecule `CN(C)CCO`, the result was inactive.
`O=C(NC(=O)c1c(F)cccc1F)Nc1cc(Cl)c(OC(F)(F)C(F)F)c(Cl)c1`: the result was inactive.
Regarding `Cc1ccccc1O`, the result was inactive.
Regarding `CCC(C)(CC)c1cc(NC(=O)c2c(OC)cccc2OC)on1`, the concentration at half-maximal activity (AC50) was 9.92 µM (active).
In the case of `c1ccc(-c2ccccc2)cc1`, the call was inactive.
Same read-out and setting: the entry for `OCC(O)CO` is “inactive”; for `Nc1ccc(-c2ccc(N)cc2)cc1` it is “inactive”; for `Cc1cc2c3c(c1)C(c1ccccc1)=N[C@@H](NC(=O)c1ccncc1)C(=O)N3CC2` it is “inactive”.
Consider `O=C(NC(=O)c1cc(F)c(F)cc1Cl)Nc1cc(F)ccc1N1CCC(C(=O)O)CC1`, for which the call was inactive.
Same read-out and setting: the entry for `Clc1ccc(C(c2ccccc2Cl)C(Cl)(Cl)Cl)cc1` (stereo not given) is “inactive”.
Consider `CCCCCCCCCC[N+](C)(C)CCCCCCCCCC`, for which the molecule was called inactive.
Take `O=C(O)C(F)(F)C(F)(F)C(F)(F)C(F)(F)C(F)(F)C(F)(F)C(F)(F)C(F)(F)F`: the AC50 was 248 µM (active) and the molecule was called inactive.
Turning to `ClC1=C(Cl)[C@]2(Cl)[C@@H]3[C@@H](Cl)[C@H]4O[C@H]4[C@@H]3C1(Cl)C2(Cl)Cl`, the result was inactive.
In the case of `CO/C=C(/C(=O)OC)c1ccccc1COc1cccc(C(F)(F)F)n1`, the concentration at half-maximal activity (AC50) is 20.2 µM (active).
For `Oc1ccc(C(c2ccc(O)cc2)(C(F)(F)F)C(F)(F)F)cc1`, the AC50 was 16 µM (active) and the molecule was called inactive.
As for `CC(C)(c1ccccc1)c1ccc(O)cc1`, the result was inactive and the AC50 is 33.4 µM (active).
As to `CCCN(CCC)N=O`, the molecule was classed as inactive.
In the case of `ClC1=C(Cl)[C@]2(Cl)[C@@H]3[C@H]4C[C@H]([C@@H]5O[C@H]45)[C@@H]3[C@@]1(Cl)C2(Cl)Cl`, the molecule was called inactive.
Take `CCC(=O)O[C@H]1CC[C@H]2[C@@H]3CCC4=CC(=O)CC[C@]4(C)[C@H]3CC[C@]12C`: the AC50 was 149 µM (active) and 100 µM (active) and 160 µM (active); the result was inactive.
As to `CCSC(=O)N(CC)C1CCCCC1`, the molecule was called inactive.
